The source of these data is PubChem BioAssay.

Each structure is given as a SMILES string.

The target of the assay is Tumor necrosis factor receptor superfamily member 10B (Homo sapiens) (UniProt O14763). Briefly: viability loss of caspase-8 NB7 cells with TRAIL – with/without TRAIL, luminescence panel, confirmation (AID 651596). The conditions noted are these: NB7 neuroblastoma + caspase-8, TRAIL sensitization, NB7 Caspase-8, with TRAIL, mean of runs, at 10 µM, stronger effect = higher value.
Tumor necrosis factor receptor superfamily member 10B (Homo sapiens), sequence (O14763 whole entry, looked up): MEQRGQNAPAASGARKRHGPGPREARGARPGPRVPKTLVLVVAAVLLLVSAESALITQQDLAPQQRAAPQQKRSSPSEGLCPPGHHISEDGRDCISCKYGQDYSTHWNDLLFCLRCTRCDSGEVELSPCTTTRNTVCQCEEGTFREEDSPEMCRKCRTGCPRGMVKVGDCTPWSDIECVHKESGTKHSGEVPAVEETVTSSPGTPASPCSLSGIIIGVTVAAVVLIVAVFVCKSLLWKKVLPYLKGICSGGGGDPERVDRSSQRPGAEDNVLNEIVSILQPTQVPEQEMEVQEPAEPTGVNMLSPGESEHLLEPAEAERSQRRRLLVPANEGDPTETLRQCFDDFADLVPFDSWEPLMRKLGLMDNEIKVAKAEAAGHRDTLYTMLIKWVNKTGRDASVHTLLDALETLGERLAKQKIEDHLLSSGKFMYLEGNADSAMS
For `Nc1ccccc1C=C1Cc2ccccc2C1=O`, the activity was 58.5%.

Regarding `Nc1ccc(-c2nc3ncccc3o2)c(Cl)c1`, the activity was found to be 43.9%.

Turning to `O=C(/C=C/c1ccc2c(c1)OCO2)Nc1cccnc1`, the activity was 71.1%.

In the case of `CCOC(=O)COc1ccc(-c2nnc(-c3ccccc3)o2)cc1`, the activity was determined as 43.2%.

With `O=C(NC(=S)Nc1nc2ccc(F)cc2s1)c1ccco1`, the activity came out at 85.3%.

On to `C/C=C/c1ccc(OCCCNC2CCCC2)c(OC)c1`, for which the activity came out at 1.5%.

Turning to `CC(=O)c1ccc(NC(=O)Nc2ccccc2)cc1`, the activity came out at 65.2%.

Regarding `COc1ccc(C=C2OC(=O)C(C(C)=O)=C2O)cc1`, the activity was found to be 90.4%.

As for `COc1ccccc1-c1nc(-c2ccccn2)no1`, the activity came out at 76.7%.

In the case of `Cc1ccc(NC(=S)c2nc3ccccc3s2)cc1`, the activity turned out to be 30.7%.

For the molecule `C/C(=N\Nc1nc2ccccc2[nH]1)c1ccccn1`, the activity stood at 51.5%.

As to `CCS(=O)(=O)c1ncc(Cl)c(C(=O)Nc2ccc(C)cc2)n1`, the activity came to 78.6%.

For the molecule `Cc1cccc(NS(=O)(=O)c2ccc3c(c2)Cc2cc(S(=O)(=O)Nc4cccc(C)c4C)ccc2-3)c1C`, the activity stood at 72.1%.

Consider `Cc1[nH]cnc1C(=O)N/N=C/c1c(Cl)cccc1Cl`, for which the activity turned out to be 58.7%.

As to `O=[N+]([O-])c1c(Nc2cccc(O)c2)cc(Cl)c2nonc12`, the activity was found to be 97%.

In the case of `O=C(/C=C/C(Cl)(Cl)Cl)Nc1ccc(Cl)cc1`, the activity amounted to 98.8%.

Consider `Cc1ccc(-c2nc(N/N=C/c3cccc([N+](=O)[O-])c3)c3ccccc3n2)cc1`, for which the activity amounted to 70.8%.

Turning to `CC(C)(C)c1ccc(-c2noc(CCC(=O)N3CCOCC3)n2)cc1`, the activity is 66.5%.

Consider `COc1ccc(/C=C2\Oc3ccccc3C2=O)cc1`, for which the activity is 76.7%.

Regarding `CC(C)C(=O)Nc1ccc2nn(-c3ccccc3)nc2c1`, the activity worked out at 52.4%.
